An excerpt weighted towards active compounds, which were near 5.7% of everything screened.
ssDAF12 agonist: S. stercoralis DAF-12 nuclear receptor activators, primary screen, cell-based, luminescence, HEK293, GRIP1 co-expression, lit1-tk-luc; Nuclear hormone receptor DAF-12 (Strongyloides stercoralis); HEK293 ssDAF-12/GRIP1 lit1-tk-luc reporter; % of 3 µM dafachronic acid response; activation, % at 6.8 µM; 370,000 compounds, 1% hits;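 active = activation above the mean over all tested compounds plus 3 SD, cut at about 0.9% in these data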
DAX1 inh-1: DAX1 (NR0B1) inhibitors, primary screen, cell-based, HEK293, Gal4-DAX1, luciferase luminescence; HEK293 Gal4-DAX1 luciferase reporter; inhibition, % at 6.75 µM; 340,000 compounds, 0.99% hits; AID 504766, 2011;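 active = inhibition above the mean over all tested compounds plus 3 SD, cut at about 4.2% in these data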;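 also: inhibition shows as a rise in luminescence from relieved DAX1 repression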
DAX1 inh-2: DAX1 (NR0B1) inhibitors on StAR promoter, primary screen, cell-based, luminescence, SF-1 (NR5A1), full-length DAX-1. HEK293T StAR-luciferase reporter, SF-1/DAX-1 repression relief. inhibition, % at 6.8 µM. 370,000 compounds, 1.1% hits. AID 652010, 2013;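 active = inhibition above the mean over all tested compounds plus 3 SD, cut at about 3.6% in these data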;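 also: higher inhibition means more luminescence from relief of DAX-1 repression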
hgDAF-12 ag: H. glycines DAF-12 receptor agonists, primary screen, cell-based, luminescence, HEK293, GAL4 fusion, UAS-luciferase; HEK293 GAL4-hgDAF12 UAS-luciferase reporter, agonist luminescence; normalized to butyrate control; Nuclear hormone receptor DAF-12 (Heterodera glycines), GAL4 fusion; activation, % at 6.8 µM; 370,000 compounds, 1.8% hits;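 active = activation above a cutoff set at the mean of all screened compounds plus 3 SD, cut at about 10% in these data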
hcDAF-12 act: H. contortus DAF-12 nuclear receptor activators, primary screen, cell-based, luminescence, HEK293, lit1-tk-luc reporter | HEK293 hcDAF-12 lit1-tk-luc reporter; 0% DMSO, 100% Δ7-dafachronic acid | activation, % at 6.8 µM | 370,000 compounds, 1.4% hits;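 active = activation above the mean of all tested compounds plus 3 SD, cut at about 5.5% in these data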
AHR activator: AHR activators, primary screen, cell-based, luminescence, luciferase reporter, human; Aryl hydrocarbon receptor (Homo sapiens), P35869; AHR-responsive luciferase reporter cells; activation, % at 5 µM; 320,000 compounds, 2.5% hits; AID 2796, 2010; in the data active = activation above about 47%
AHR act confirm: AHR activators, confirmation, cell-based, luminescence, luciferase reporter, human | shares compounds with AHR activator | human cells, AHR-responsive luciferase reporter | activation, % at 9 µM | 2,300 compounds, 87% hits; in the data active = activation above about 49%;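 also: HepG2 hepatoma cells carrying a DRE-driven firefly luciferase reporter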
PXR counter: human PXR activators, counter-screen for AHR activator project, cell-based, luciferase luminescence. shares compounds with AHR activator. cell-based PXR reporter. activation, % at 11.6 µM. 2,300 compounds, 88% hits. AID 434939, 2010; in the data active = activation above about 11%;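 also: human hepatoma DPX-2 cells expressing full-length human PXR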
DAX1 conf: DAX1 (NR0B1) inhibitors relieving SF-1 repression, confirmation, cell-based, luminescence, HEK293T, full-length DAX-1, SF-1 activated StAR promoter; inhibition, % at 6.8 µM; shares compounds with DAX1 inh-2; HEK293T StAR-promoter luciferase reporter, SF-1/DAX-1 repression; 2,400 compounds, 87% hits;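 active = inhibition above the average of every tested compound plus 3 SD, cut at about 3.8% in these data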
Target sequence (P51843 whole entry, looked up): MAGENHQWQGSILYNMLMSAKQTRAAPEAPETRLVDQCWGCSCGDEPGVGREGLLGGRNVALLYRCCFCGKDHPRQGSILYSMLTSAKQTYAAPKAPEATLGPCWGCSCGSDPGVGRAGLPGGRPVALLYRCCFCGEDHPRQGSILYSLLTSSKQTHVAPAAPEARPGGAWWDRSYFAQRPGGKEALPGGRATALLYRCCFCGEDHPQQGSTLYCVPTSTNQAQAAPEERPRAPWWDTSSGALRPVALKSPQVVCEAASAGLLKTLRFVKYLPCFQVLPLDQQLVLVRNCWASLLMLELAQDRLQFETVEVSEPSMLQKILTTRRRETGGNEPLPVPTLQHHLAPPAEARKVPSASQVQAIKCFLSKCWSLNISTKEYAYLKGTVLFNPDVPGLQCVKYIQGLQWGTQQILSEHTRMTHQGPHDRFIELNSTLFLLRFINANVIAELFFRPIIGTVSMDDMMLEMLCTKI
SF1 AF2mut Luc: StAR reporter signal changes without DAX1, counter-screen for DAX1 inhibitor project, cell-based, luminescence, AF-2 mutant SF-1, transactivation | inhibition, % at 6.8 µM | HEK293 StAR-luciferase, SF-1 AF2 mutant | shares compounds with DAX1 inh-2 | 2,400 compounds, 78% hits;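 active = inhibition above the mean of all tested compounds plus 3 SD, cut at about 3% in these data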
LXR ag: LXR agonists, Gal4 luciferase reporter, confirmation, counter-screen for hcDAF-12 agonist project, cell-based, luminescence, HEK293, H. contortus campaign; shares compounds with hcDAF-12 act; HEK293 Gal4-LXR tk-luc reporter, 24 h; normalized: DMSO 0%, positive control 100%; activation, % at 6.8 µM; 3,400 tested, under 10 active; AID 743027, 2013;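 active = mean percent activation of the reporter above a cutoff set as the average over tested compounds plus their standard deviation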
hcDAF12 conf: H. contortus DAF-12 receptor agonists, confirmation, cell-based, luminescence, HEK293, lit1-tk-luc, triplicate | shares compounds with hcDAF-12 act | HEK293 hcDAF-12 lit1-tk-luc reporter; % of Δ7-dafachronic acid response | activation, % at 6.8 µM | 3,400 compounds, 61% hits;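 active = mean activation across triplicate tests above the threshold derived from the earlier primary screen, cut at about 5.5% in these data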
hgDAF12 conf: H. glycines DAF-12 receptor agonists, confirmation, cell-based, luminescence, HEK293, GAL4-LBD fusion. shares compounds with hgDAF-12 ag. HEK293 GAL4-hgDAF12 luciferase reporter, agonist mode; percent of butyrate response. activation, % at 6.8 µM. 3,300 compounds, 80% hits;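 active = mean activation over triplicate wells above the hit cutoff derived from the earlier primary screen, cut at about 11% in these data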
LXRb DAF12 ctr: LXR agonists, Gal4 luciferase reporter, confirmation, counter-screen for hgDAF-12 agonist project, cell-based, luminescence, HEK293, H. glycines campaign. shares compounds with hgDAF-12 ag. 24 h. activation, % at 6.8 µM. 3,300 tested, under 10 active. AID 743051, 2013;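 active = mean activation of the triplicate above a set limit carried over from the primary screen, none filed active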
A number is an active result; n = inactive; x = no result shown.

SMILES | ssDAF12 agonist | DAX1 inh-1 | DAX1 inh-2 | hgDAF-12 ag | hcDAF-12 act | AHR activator | AHR act confirm | PXR counter | hgDAF12 conf | LXRb DAF12 ctr | others
CCCNC(=O)C(Cc1ccccc1C)NC(=O)c1ccc(C(F)(F)F)cc1 (stereo unspecified) | n | n | n | n | n | n | x | x | x | x
CC1(C(=O)NS(=O)(=O)c2ccc(F)cc2F)CCN1C(=O)CCc1ccccc1 (stereo unspecified) | n | x | n | n | n | x | x | x | x | x
CCc1ccc2oc(-c3cccc(N)c3)nc2c1 | 3.3 | n | 4.3 | 16 | 16 | 83 | 90 | 12 | 24 | n | LXR ag=n;hcDAF12 conf=14
COc1ccc(C2(C)C(C#N)C(=O)NC(=O)C2C#N)cc1 (stereo unspecified) | n | n | n | n | n | x | x | x | x | x
CSc1ccccc1C(=O)Nc1cccc(N(C)S(C)(=O)=O)c1 | n | n | n | n | n | n | x | x | x | x
O=C(COC(=O)c1nc(Cl)ccc1Cl)Nc1ccc(Cl)cc1 | n | n | n | n | n | n | x | x | x | x
COC(=O)c1[nH]c2ccc(Br)cc2c1NC(=O)CN1CCN(C2CCCCC2)CC1 | n | n | n | n | n | n | x | x | x | x
COc1cccc(-c2noc(-c3ccc(Br)o3)n2)c1 | n | n | 4.4 | 16 | n | 84 | 88 | n | 17 | n
Fc1ccc(-n2nnc(-c3cccnc3Cl)n2)cc1 | n | 4.4 | n | 17 | 7.2 | 79 | 69 | 19 | 17 | n | LXR ag=n;hcDAF12 conf=n
C(=N\Nc1nc2ccccc2s1)/c1ccco1 | 2.6 | n | 6.7 | 15 | 17 | 103 | 105 | 30 | 21 | n | DAX1 conf=18;SF1 AF2mut Luc=8.2;LXR ag=n;hcDAF12 conf=12
Clc1cccc(Nc2nc(-c3ccncc3)cs2)c1 | n | n | n | 14 | n | 98 | 96 | 11 | n | n
O=C(/C=C/c1c[nH]c2ccccc12)c1ccccc1 | n | n | n | 16 | n | 93 | 105 | 28 | 20 | n
CCN(Cc1ccccc1)c1ccc(/C=C(\C#N)c2ccccn2)cc1 | 2.1 | n | 5.1 | 27 | 9.3 | 86 | 70 | 44 | 13 | n | DAX1 conf=3.7;SF1 AF2mut Luc=5.7;LXR ag=n;hcDAF12 conf=n
Cc1ccc(-c2cn(-c3ccccc3)c(=S)[nH]2)cc1C | n | n | n | 20 | 6.2 | 81 | n | 38 | 14 | n
COc1cccc(CNC(=O)[C@H]2CCCN2C(=O)[C@H]2CCCN2C(=O)c2ccc(F)c(F)c2)c1 | n | x | n | n | n | x | x | x | x | x
C/C(=N/NC(=O)CCc1c(C)n[nH]c1C)c1cccc([N+](=O)[O-])c1 | n | n | n | n | n | n | x | x | x | x
O=C(CNC(=O)c1ccc(Cl)cc1)NCc1ccccn1 | n | n | n | n | n | n | x | x | x | x
COc1ccc(Cl)cc1NC(=O)CN(C)C(=O)c1cc(C)oc1C | n | n | n | n | n | n | x | x | x | x
c1ccc2c(C3=NNC(=NC4CC4)SC3)c[nH]c2c1 | 2.1 | n | 7.0 | 20 | 14 | 97 | n | 11 | 13 | n | DAX1 conf=19;SF1 AF2mut Luc=7.1;LXR ag=n;hcDAF12 conf=7.6
Cc1ccc(-c2cnc(C(O)c3ccc(Cl)c(Cl)c3)[nH]2)cc1 (stereo unspecified) | n | x | n | n | n | x | x | x | x | x
Cn1c(NCCN2CCCC2)nc2cc(-c3ccccc3)sc2c1=O | n | x | n | n | n | x | x | x | x | x
Cc1c(C(=O)Nc2ccccn2)oc2ccccc12 | 3.3 | n | 4.7 | 14 | 13 | 115 | 212 | 21 | 23 | n | DAX1 conf=11;SF1 AF2mut Luc=5.8;LXR ag=n;hcDAF12 conf=17
O=C(c1ccccc1)c1ccc(O)c(O)c1O | n | n | n | n | n | x | x | x | x | x
COc1cccc(-c2noc(-c3cccnc3)n2)c1 | n | 4.2 | n | 14 | n | 85 | 134 | n | 15 | n
O=C1Nc2ccccc2C(=O)N(C2CCCC2)C1C(=O)NC1CC1 (stereo unspecified) | n | x | n | n | n | x | x | x | x | x
CCc1nnc(NC(=O)Cc2ccc(OC)c(S(=O)(=O)N3CCOCC3)c2)s1 | n | n | n | n | n | x | x | x | x | x
CCOc1ccc2oc(C(=O)Nc3nccs3)c(C)c2c1 | n | n | 7.2 | 14 | 5.9 | 107 | 162 | 23 | 21 | n | DAX1 conf=15;SF1 AF2mut Luc=7.5

Assay outcomes (PubChem BioAssay)
